# Assay results taken from PubChem BioAssay (NCI).
# This is part of a sample that, as a whole, favours compounds with a hit. Of some 83,000 tested, about 20% had one in any assay.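 In brief: 96-well plates, 48 h treatment, single concentration, percent growth endpoint.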 A number with no mark means an inactive call. The source made the active and inactive calls. The calls were made as follows: active = growth percent below 10; inactive = the rest.
# Columns and labels:
# Test in all cases: NCI-60 one-dose screen, 48 h (100 = growth as untreated, 0 = no growth, -100 = all killed)
# [1] = system: HCT-15 colon; conditions: 10 µM unless noted
# [2] = system: HT29 colon; conditions: 10 µM unless noted
# [3] = system: SNB-75 CNS; conditions: 10 µM unless noted
# [4] = system: SNB-19 CNS; conditions: 10 µM unless noted
# [5] = system: U251 CNS; conditions: 10 µM unless noted
# [6] = system: PC-3 prostate; conditions: 10 µM unless noted
# [7] = system: SK-MEL-5 melanoma; conditions: 10 µM unless noted
# [8] = system: UACC-62 melanoma; conditions: 10 µM unless noted
# [9] = system: LOX IMVI melanoma; conditions: 10 µM unless noted
# [10] = system: SK-MEL-28 melanoma; conditions: 10 µM unless noted
# [11] = system: SK-MEL-2 melanoma; conditions: 10 µM
# [12] = system: EKVX NSCLC; conditions: 10 µM unless noted
# [13] = system: SN12C renal; conditions: 10 µM unless noted
# [14] = system: UO-31 renal; conditions: 10 µM unless noted
# [15] = system: TK-10 renal; conditions: 10 µM unless noted
# [16] = system: ACHN renal; conditions: 10 µM unless noted
# [17] = system: CAKI-1 renal; conditions: 10 µM unless noted
# [18] = system: CCRF-CEM leukemia; conditions: 10 µM unless noted
# [19] = system: MOLT-4 leukemia; conditions: 10 µM unless noted
# [20] = system: A498 renal; conditions: 10 µM unless noted
Structure (SMILES),growth [1],growth [2],growth [3],growth [4],growth [5],growth [6],growth [7],growth [8],growth [9],growth [10],growth [11],growth [12],growth [13],growth [14],growth [15],growth [16],growth [17],growth [18],growth [19],growth [20]
COc1ccc2c(CCCC(c3ccccc3)c3ccccc3)c3[n+](cc2c1OC)CCc1cc2c(cc1-3)OCO2,13.2%,-2.94% (active),-19.1% (active),-16.4% (active),-76.2% (active),-68.8% (active),-100% (active),-71.7% (active),-100% (active),-78.7% (active),-52.4% (active),14.9%,-65.6% (active),5.46% (active),-30.7% (active),11.6%,57.7%,5.53% (active),-20.5% (active),–
CCCCCCCC(=O)SCC/C=C/[C@@H]1CC(=O)NCc2cccc(n2)C2=N[C@@](C)(CS2)C(=O)N[C@@H](C(C)C)C(=O)O1,2.94% (active),0.997% (active),31.3%,14.3%,-32.1% (active),11.5%,-93.9% (active),-64.1% (active),-94.3% (active),1.51% (active),-1.86% (active),22.2%,22.6%,-8.17% (active),-16.1% (active),-11.8% (active),-38.8% (active),30.6%,14.3%,–
CC(C)n1c(NCCc2ccc(O)c(O)c2)nc2c1c(=O)n(C)c(=O)n2C,98.8%,98.1%,80.2%,101%,97.5%,89.3%,92.8%,94.4%,95.2%,102%,107%,101%,98.4%,87.3%,84.6%,99.3%,88.1%,99.6%,105%,–
CSc1nc2ncnc(SC)c2[nH]1,110%,89.6%,86.8%,116%,83.9%,91.6%,106%,110%,99.3%,107%,99.4%,94%,100%,82%,99.8%,103%,90.9%,105%,98.9%,–
COc1ccc(C2CC(=O)c3c(O)c(OC)c(OC)c(OC)c3O2)c(O)c1 (stereo unspecified),10.3%,65.3%,38.1%,35.6%,24.3%,29%,20%,37%,44.2%,61.2%,52%,48.4%,47.4%,54.2%,73.1%,44.3%,41.1%,25.5%,22.6%,–
CCc1nc2cc(/C=C/C(=O)NO)ccc2c(=O)n1CCc1ccc(F)cc1,24.7%,8.3% (active),30.6%,23.6%,-20.8% (active),13.2%,-37.8% (active),-28.8% (active),-73.2% (active),22.8%,49.1%,38.5%,0.812% (active),-15.5% (active),-12.3% (active),-26.5% (active),0.0916% (active),2.06% (active),-3.04% (active),–
COc1cnc2c(c1)C(=O)c1c-2n(CCCNC2=NCCS2)c(=O)c2cc(Cl)ccc12,-69.2% (active),-82.7% (active),57.9%,-29.7% (active),-89.7% (active),20.5%,39.4%,-76.6% (active),-90.5% (active),90.8%,90.5%,-35.8% (active),-49.4% (active),-80.6% (active),-17.7% (active),-91.8% (active),-91.8% (active),-23% (active),-41.5% (active),-13% (active)
COc1cc(C(=O)NNC(=O)c2ccc(NC(=O)CCl)cc2)cc(OC)c1OC,86.4%,60.5%,87.4%,88.9%,11.1%,66.1%,77.9%,66.9%,28.9%,86.9%,80.7%,92.4%,65.9%,80.1%,107%,89.8%,98.2%,33%,57.2%,85.9%
CC(C)(C)CC(C)(C)Nc1c(-c2c(O)c3ccccc3oc2=O)nc2c(Cl)cc(C(F)(F)F)cn12,107%,105%,85.7%,101%,101%,79.6%,97.8%,93.4%,98.1%,113%,102%,97.3%,91.6%,70.7%,96.4%,97.3%,87.6%,89.1%,82.6%,62%
OCCNC(=S)Nc1ccc(-c2nc(N3C[C@H]4CC[C@@H](C3)O4)c3cccn3n2)cc1,13%,20.1%,-30.4% (active),0.975% (active),7.99% (active),9.91% (active),-34.8% (active),-36.5% (active),1.79% (active),-5.35% (active),-21.5% (active),1.72% (active),2.32% (active),-13.8% (active),-28.2% (active),6.16% (active),6.32% (active),18.9%,16.7%,-37.5% (active)
C=C1[C@@H](O)C[C@H]2C(C)(C)C[C@H](Cl)C[C@]2(C)[C@H]1C[C@H](O)[C@H]1CC(=O)NC1=O,-13.7% (active),-23.6% (active),-37.2% (active),-20.7% (active),-16.8% (active),-19% (active),-70.1% (active),-72.4% (active),-71.9% (active),-26.1% (active),-70.4% (active),-25.1% (active),-28.9% (active),-26.1% (active),-18.6% (active),-26.2% (active),1.87% (active),0.532% (active),-11.2% (active),-76% (active)
N#Cc1c(-c2ccc(C(F)(F)F)cc2)cc(NCC2CCS(=O)(=O)CC2)n2c1nc1ccccc12,86.2%,75.7%,52.5%,83.5%,83.2%,63.4%,77.7%,80.8%,77.5%,95.8%,89.7%,77.5%,82.3%,56.2%,93.1%,86.8%,80.9%,86.2%,74.3%,55.3%
Cc1cccc(NC(=O)[C@@H]2c3ccccc3C(=O)N(c3ccc(Cl)cc3)[C@H]2c2ccc(Cl)cc2)n1,26.1%,11%,68.5%,67.5%,43.1%,17.1%,33.1%,44.1%,80.3%,69.2%,56.6%,37.2%,66.5%,37.6%,69.6%,52%,55.6%,73.2%,35.9%,–
O=C1/C(=C\c2cccc(OCCCCCOc3ccc(Cl)cc3)c2)N=C2SCCCN12,57.7%,67.4%,71.3%,75%,74.1%,28.8%,-6.82% (active),56.6%,67.1%,58.7%,41.2%,37.2%,77.6%,39.4%,56.7%,49.3%,52.7%,55.9%,36.7%,39.6%
C=CCC(=O)N[C@H](/C=C/C(=O)O)Cc1ccc(-c2cc(Cl)cc(Cl)c2)cc1,98.1%,97.8%,87%,97.9%,83%,80.6%,95.7%,86.8%,96.9%,112%,101%,95.9%,100%,81%,104%,102%,86.3%,102%,91.2%,–
NN1C(=O)CSC1=S,105%,83.9%,95.6%,116%,85.6%,93.4%,104%,116%,98.6%,115%,95%,98.6%,102%,94%,95.2%,107%,93.9%,108%,98.8%,–
